Reference: PubChem BioAssay (EPA / NIEHS)
Records with an inconclusive call do not appear. A structure can be active in one record and inactive in another. Active and inactive are the calls of the source. How the source made its calls, unless noted: active means hit-call score of the fitted dose curve at least 0.9, where 1 is the maximum; inactive means score below 0.9.

How the values were obtained:
[1] = BSK_BT_PBMCCytotoxicity: PBMC Cytotoxicity Assessment in the BioMAP Diversity Plus: BT Assay (AID 2284225); settings: primary human B cells with PBMC;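 further: PBMC viability measured by Alamar Blue dye reduction fluorescence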
How it was run: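 Viability by Alamar Blue reduction (6 h, ex/em 546/580 nm) after 90 h culture of SEB/TSST-1-activated PBMC (20 ng/mL each) given compound 1 h before activation. DMSO served as baseline for curve fitting.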

[2] = read-out: Secreted IgG (sIgG), gene 3500; assay: BSK_BT_sIgG: BioMAP Diversity Plus: BT Assay for Secreted IgG (sIgG) Biomarker Activity (AID 2284226); settings: primary human B cells with PBMC
How it was run: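 Cells (B cells with peripheral blood mononuclear cells) are dosed, cultured 24 h, then supernatant IgG is measured by ELISA. DMSO serves as negative control; curves are fitted for signal increase.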

[3] = BSK_BT_Bcell_Proliferation: Viability Assessment in the BioMAP Diversity Plus: BT Assay for B cell Proliferation (AID 2284227); settings: primary human B cells with PBMC
How it was run: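 SRB-based protein staining (0.1% SRB after 10% TCA fixation, 560 nm) quantifies proliferation in human B cells co-cultured with PBMC, 72 h post-dosing, with signal gain scored relative to DMSO negative control.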

[4] = read-out: Interleukin 6 (IL6), IL6 (gene 3569); assay: BSK_BT_xIL6: BioMAP Diversity Plus: BT Assay for Interleukin 6 (IL6) Biomarker Activity (AID 2284228); settings: primary human B cells with PBMC
How it was run: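 Readout: secreted IL-6 via Luminex xMAP multiplex, 24 h post-dosing. System: primary human B cells co-cultured with PBMC. Signal change scored relative to DMSO vehicle, positive fitting direction.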

[5] = read-out: Tumor necrosis factor (Homo sapiens) (UniProt P01375); assay: BSK_BT_xTNFa: BioMAP Diversity Plus: BT Assay for Tumor necrosis factor alpha (TNF-alpha) Biomarker Activity (AID 2284230); settings: primary human B cells with PBMC
How it was run: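 Compounds were added to a B cell plus PBMC co-culture, and after 24 h secreted TNF-alpha was quantified with Luminex xMAP technology, with responses fitted upward from the DMSO control.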

[6] = read-out: Vascular cell adhesion molecule 1 (VCAM1), VCAM1 (gene 7412); assay: BSK_MyoF_VCAM1: BioMAP Diversity Plus: MyoF Assay for Vascular cell adhesion molecule 1 (VCAM1) Biomarker Activity (AID 2284231); settings: primary human lung fibroblasts
How it was run: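 MyoF system, lung fibroblasts; 24 h post-dose; VCAM-1 by ELISA; gain-of-signal fit vs DMSO baseline.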

[7] = read-out: Collagen I, COL1A1 (gene 1277); assay: BSK_MyoF_CollagenI: BioMAP Diversity Plus: MyoF Assay for Collagen I Biomarker Activity (AID 2284238); settings: primary human lung fibroblasts
How it was run: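 ELISA readout of Collagen I after 24 h chemical treatment of primary human lung fibroblast cultures; gain of signal scored relative to DMSO vehicle baseline.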

[8] = read-out: Collagen III, COL3A1 (gene 1281); assay: BSK_MyoF_CollagenIII: BioMAP Diversity Plus: MyoF Assay for Collagen III Biomarker Activity (AID 2284239); settings: primary human lung fibroblasts
How it was run: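 Lung fibroblast culture; 24 h compound exposure; collagen III by ELISA; gain-of-signal fit vs DMSO baseline.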

[9] = read-out: Interleukin 17F (IL17F), IL17F (gene 112744); assay: BSK_BT_xIL17F: BioMAP Diversity Plus: BT Assay for Interleukin 17F (IL17F) Biomarker Activity (AID 2284243); settings: primary human B cells with PBMC
How it was run: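 Secreted IL-17F, read on LumineX xMAP beads, was taken as the endpoint. Cultures combined human B cells and peripheral blood mononuclear cells, sampled 24 hours after dosing, with DMSO serving as negative control.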

[10] = CCTE_Mundy_HCI_Cortical_Synap_Neur_Matur_CellBodySpotCount: CCTE's Synaptogenesis and Neurite Maturation Assay in rat cortical cells for Cell Body Spot Count, Mundy Lab (AID 2284223)
How it was run: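 Read-out: cell body-associated synaptophysin puncta per neuron, imaged after MAP2, synaptophysin and Hoechst staining. Rat cortical cells, AraC DIV 5, chemical dosing DIV 7, fixation DIV 12. Activity fitted in positive direction relative to DMSO baseline.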

[11] = CCTE_Mundy_HCI_hNP1_Pro_ResponderAvgInten: CCTE's Proliferation Assay in human neuroprogenitor cells, Mundy Lab (AID 2284224; active means hit-call score of the fitted dose curve at least 0.9, where 1 is the maximum;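 further: human neural progenitor cells hNP1 derived from WA09 embryonic stem cells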)
How it was run: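 Human neuroprogenitors (hNP1, WA09 lineage) receive test chemical after 40 to 44 hours of attachment. A four-hour BrdU pulse begins twenty hours later, followed by fixation and high content imaging; signal is referenced to DMSO controls.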

[12] = TAMU_HCS_1.5hr_SingleDonor1434_Cytotoxicity: Cytotoxicity Assessment using High-content Screening (HCS) Fluorescent Imaging for the Texas A&M University (TAMU) 1.5-hr Human Induced Pluripotent Stem Cell (iPSC)-derived Cardiotoxicity Assay (AID 2284234; active means hit-call score of the fitted dose curve at least 0.9, where 1 is the maximum)
How it was run: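 Nuclear counts from Hoechst 33342 imaging define cytotoxicity here, with EC10 (10% cell-count loss relative to DMSO) as point of departure. iPSC cardiomyocytes received 0.2-100 uM test chemical in 0.5% DMSO for 1.5 h at 37 C.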

[13] = TAMU_PeakParms_SingleDonor1434_QT: Texas A&M University (TAMU) 1.5-hr Human Induced Pluripotent Stem Cell (iPSC)-derived Cardiomyocytes Calcium (Ca+2) Flux Assay for Cardiotoxicity: QT (decay-rise ratio) (AID 2284235; active means hit-call score of the fitted dose curve at least 0.9, where 1 is the maximum)
How it was run: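 Decay/rise ratio of calcium-flux fluorescence scored after 90 min exposure (37C) of donor 1434 iPSC cardiomyocytes to 0.2–100 uM (0.5% DMSO). Beat-cessation and severe-notch points removed; POD is EC05, a 5% rise over DMSO.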

[14] = CCTE_Mundy_HCI_Cortical_NOG_NeuronCount: CCTE's Neurite Outgrowth Assay in rat cortical cells for Neuron Count, Mundy Lab (AID 2284236; active means hit-call score of the fitted dose curve at least 0.9, where 1 is the maximum;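 further: neurons counted by imaging betaIII-tubulin and Hoechst stained cortical cells; cells exposed to compound for about 48 hours before fixation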)
How it was run: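 Read-out: neuron number by high-content imaging of betaIII-tubulin (Alexa Fluor-488) and Hoechst-labelled rat primary cortical cells.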

[15] = CCTE_Mundy_HCI_hNP1_Casp3_7: CCTE's Caspase-Glo 3/7 Assay in human neuroprogenitor cells for Apoptosis, Mundy Lab (AID 2284240)
How it was run: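 Neuroepithelial-lineage stem cells from WA09 embryonic cells were treated with chemicals after 40–44 h of culture. Twenty-four hours later, caspase-3/7 activation was detected luminescently after a 30 min room-temperature reagent step, with DMSO as baseline.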

[16] = CCTE_Mundy_HCI_Cortical_Synap_Neur_Matur_NeuronCount: CCTE's Synaptogenesis and Neurite Maturation Assay in rat cortical cells for Neuron Count, Mundy Lab (AID 2284242; active means hit-call score of the fitted dose curve at least 0.9, where 1 is the maximum)
How it was run: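 Cortical cells from rat are plated, treated with AraC at DIV 5, and exposed to test chemicals with a media change at DIV 7. At DIV 12 they are fixed and immunostained (MAP2, synaptophysin), and imaged neuron counts are compared against DMSO controls.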

[17] = read-out: Interleukin 17A (IL17A), IL17A (gene 3605); assay: BSK_BT_xIL17A: BioMAP Diversity Plus: BT Assay for Interleukin 17A (IL17A) Biomarker Activity (AID 2284229); settings: primary human B cells with PBMC
How it was run: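 Luminex xMAP readout of secreted IL-17A; human B cell + PBMC co-culture; 24 h post-dose; positive-direction fit vs DMSO negative control.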

[18] = CCTE_Mundy_HCI_hNP1_CellTiter: CCTE's Cell Titer-Glo 2 Assay in human neuroprogenitor cells for Viability, Mundy Lab (AID 2284241; active means hit-call score of the fitted dose curve at least 0.9, where 1 is the maximum)
How it was run: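 Measures ATP content in human neural progenitors derived from WA09 embryonic cells. Read-out at 26.5 hours after dosing, with DMSO serving as the negative control and baseline.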

[19] = UKN2_HCS_IMR90_cell_viability: Viability Assessment in the University of Konstanz (UKN) Leist Lab Neural Crest Cell Migration Assay in human induced IMR90 Pluripotent Stem Cells (UKN2) (AID 2284233);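 further: viability of neural crest cells differentiated from IMR90 iPSC measured by calcein-AM fluorescence imaging; cells exposed to compound for 24 h after a 24 h migration phase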
How it was run: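 cMINC format, iPSC-derived neural crest (IMR90); 24 h migration (EGF/FGF, N2-S), then 24 h toxicant. Calcein-AM/H-33342 stain 30 min; fluorescence intensity by HCS; DMSO-normalised, bidirectional fitting.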

[20] = CCTE_Mundy_HCI_Cortical_NOG_BPCount: CCTE's Neurite Outgrowth Assay in rat cortical cells for Branch Point Count, Mundy Lab (AID 2284237)
How it was run: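 Measured 50.33 h after dosing, this morphology endpoint uses rat primary cortical cultures labelled for betaIII-tubulin. Branch points are quantified by high-content imaging, with DMSO as negative control and baseline.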

Measured: AC50

Tumor necrosis factor (Homo sapiens), sequence (P01375 whole entry, looked up): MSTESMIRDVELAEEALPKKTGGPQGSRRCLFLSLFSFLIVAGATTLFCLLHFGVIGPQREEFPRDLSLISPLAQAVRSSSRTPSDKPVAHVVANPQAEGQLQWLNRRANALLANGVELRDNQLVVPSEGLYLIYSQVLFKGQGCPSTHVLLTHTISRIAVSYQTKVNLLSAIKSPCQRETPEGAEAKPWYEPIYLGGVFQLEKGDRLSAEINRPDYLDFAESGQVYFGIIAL

Cc1ccc(S(=O)(=O)OCC(F)(F)C(F)(F)C(F)(F)C(F)(F)C(F)(F)C(F)F)cc1
active: [2] 41.7 µM
inactive: [1] | [2] | [3] | [4] | [5] | [6] | [7] | [8] | [9]

OC[C@@H](O)[C@@H](O)[C@H](O)[C@@H](O)CO
inactive: [10] | [11] | [12] | [13] | [14] | [15] | [16]

O=C(O)C(F)(F)C(F)(F)OC(F)(F)F
not listed: [10] | [12] | [13] | [14] | [16] | [19] | [20]
inactive: all other assays above

CC(CCl)OP(=O)(OC(C)CCl)OC(C)CCl (stereo unspecified)
not listed: [7] | [12] | [13] | [17]
inactive: all other assays above

CC(=O)Nc1ccc(N=Nc2cc(C)ccc2O)cc1
inactive: [1] | [3] | [17] | [5] | [8] | [9]
active: [2] 9.61 µM | [4] 0.016 µM | [6] 20 µM

N=C(N)C(F)(F)C(F)(F)C(F)(F)C(F)(F)C(F)(F)C(F)(F)C(F)(F)F
inactive: [11] | [1] | [2] | [3] | [4] | [5] | [6] | [8] | [15] | [18] | [9]
active: [1] 44.7 µM | [2] 44.4 µM | [3] 45.4 µM | [4] 46 µM | [5] 45.5 µM | [9] 31.7 µM

FC(F)(F)C(F)(F)CNCC(F)(F)C(F)(F)F
inactive: [1] | [2] | [3] | [4] | [17] | [5] | [6] | [8] | [9]
